Structures can show the parent of a compound that is named as a salt. Over roughly 1,500 compounds, “Excess HSA synergy score (sum over dose matrix of excess over highest single agent)” has its median near 43; the lowest 2% begin near -900. The sample as a whole holds a higher share of the lowest values than the screen did.
Test system: PEO-1
Experiment: Excess HSA synergy score (sum over dose matrix of excess over highest single agent) (score (summed % response)); higher = less synergy / more antagonism (negative = synergy)
Details: 72 h, read-out: viability/apoptosis luminescence (CellTiter-Glo or Caspase3-Glo / not stated per table)
[1] = matrix design: 6x6, 5-fold dilutions (primary screen)
[2] = matrix design: 10x10, 9-step dilutions (confirmatory)

| Compound | Excess HSA synergy score [1] | Excess HSA synergy score [2] |
| --- | --- | --- |
| CN(C)c1nc(Cc2ccc(NC(=O)c3ccc4ccccc4c3)cc2)nc(Cl)c1CC(=O)O + CC[C@H](NC(=O)[C@H](C)NC)C(=O)N1C[C@@H](O)C[C@H]1Cc1c(-c2[nH]c3cc(F)ccc3c2C[C@@H]2C[C@H](O)CN2C(=O)[C@H](CC)NC(=O)[C@H](C)NC)[nH]c2cc(F)ccc12 [Birinapant] | 169 |  |
| NC[C@H]1O[C@H](O[C@H]2[C@H](O)[C@@H](O[C@H]3O[C@H](CO)[C@@H](O)[C@H](N)[C@H]3O)[C@H](N)C[C@@H]2N)[C@H](O)[C@@H](O)[C@@H]1O [Kanamycin] + CC[C@H](NC(=O)[C@H](C)NC)C(=O)N1C[C@@H](O)C[C@H]1Cc1c(-c2[nH]c3cc(F)ccc3c2C[C@@H]2C[C@H](O)CN2C(=O)[C@H](CC)NC(=O)[C@H](C)NC)[nH]c2cc(F)ccc12 [Birinapant] | -24.6 |  |
| CCc1cccc(CC)c1NC(=O)N1Cc2[nH]nc(NC(=O)c3ccc(N4CCN(C)CC4)cc3)c2C1 + CC[C@H](NC(=O)[C@H](C)NC)C(=O)N1C[C@@H](O)C[C@H]1Cc1c(-c2[nH]c3cc(F)ccc3c2C[C@@H]2C[C@H](O)CN2C(=O)[C@H](CC)NC(=O)[C@H](C)NC)[nH]c2cc(F)ccc12 [Birinapant] | -207 |  |
| CC(C)(O)c1cc2nc(-c3cnc(N)nc3)nc(N3CCOCC3)c2s1 + CC[C@H](NC(=O)[C@H](C)NC)C(=O)N1C[C@@H](O)C[C@H]1Cc1c(-c2[nH]c3cc(F)ccc3c2C[C@@H]2C[C@H](O)CN2C(=O)[C@H](CC)NC(=O)[C@H](C)NC)[nH]c2cc(F)ccc12 [Birinapant] | 72.3 |  |
| Cc1n[nH]c(C)c1Cc1sc2c(c1C(=O)N1C[C@H](O)CO1)c(=O)n(C)c(=O)n2CC(C)C + CC[C@H](NC(=O)[C@H](C)NC)C(=O)N1C[C@@H](O)C[C@H]1Cc1c(-c2[nH]c3cc(F)ccc3c2C[C@@H]2C[C@H](O)CN2C(=O)[C@H](CC)NC(=O)[C@H](C)NC)[nH]c2cc(F)ccc12 [Birinapant] | 60.3 |  |
| CC(C)C[C@@H](C=O)NC(=O)[C@H](CC(C)C)NC(=O)[C@H](CC(C)C)NC(=O)OCc1ccccc1 + CC[C@H](NC(=O)[C@H](C)NC)C(=O)N1C[C@@H](O)C[C@H]1Cc1c(-c2[nH]c3cc(F)ccc3c2C[C@@H]2C[C@H](O)CN2C(=O)[C@H](CC)NC(=O)[C@H](C)NC)[nH]c2cc(F)ccc12 [Birinapant] | 36.9 |  |
| CN1CC2c3ccccc3Oc3ccc(Cl)cc3C2C1 (centres undefined) [Asenapine maleate] + CC[C@H](NC(=O)[C@H](C)NC)C(=O)N1C[C@@H](O)C[C@H]1Cc1c(-c2[nH]c3cc(F)ccc3c2C[C@@H]2C[C@H](O)CN2C(=O)[C@H](CC)NC(=O)[C@H](C)NC)[nH]c2cc(F)ccc12 [Birinapant] | 164 |  |
| COc1ccc(-n2nc(C(N)=O)c3c2C(=O)N(c2ccc(N4CCCCC4=O)cc2)CC3)cc1 [Apixaban] + CC[C@H](NC(=O)[C@H](C)NC)C(=O)N1C[C@@H](O)C[C@H]1Cc1c(-c2[nH]c3cc(F)ccc3c2C[C@@H]2C[C@H](O)CN2C(=O)[C@H](CC)NC(=O)[C@H](C)NC)[nH]c2cc(F)ccc12 [Birinapant] | -103 |  |
| COc1ccc(-c2nc(N3CCOCC3)c3sc(CN(C)c4ncc(C(=O)NO)cn4)cc3n2)cn1 + CC[C@H](NC(=O)[C@H](C)NC)C(=O)N1C[C@@H](O)C[C@H]1Cc1c(-c2[nH]c3cc(F)ccc3c2C[C@@H]2C[C@H](O)CN2C(=O)[C@H](CC)NC(=O)[C@H](C)NC)[nH]c2cc(F)ccc12 [Birinapant] | -204 | -1340 |
| N#CN=C(NCCCCCCOc1ccc(Cl)cc1)Nc1ccncc1 + CC[C@H](NC(=O)[C@H](C)NC)C(=O)N1C[C@@H](O)C[C@H]1Cc1c(-c2[nH]c3cc(F)ccc3c2C[C@@H]2C[C@H](O)CN2C(=O)[C@H](CC)NC(=O)[C@H](C)NC)[nH]c2cc(F)ccc12 [Birinapant] | -214 | -1410 |
| CN1CCCC(n2nc(Cc3ccc(Cl)cc3)c3ccccc3c2=O)CC1 (centres undefined) [Azelastine hydrochloride] + CC[C@H](NC(=O)[C@H](C)NC)C(=O)N1C[C@@H](O)C[C@H]1Cc1c(-c2[nH]c3cc(F)ccc3c2C[C@@H]2C[C@H](O)CN2C(=O)[C@H](CC)NC(=O)[C@H](C)NC)[nH]c2cc(F)ccc12 [Birinapant] | -156 |  |
| COc1ccc(S(=O)(=O)N(C(C)=O)c2ccccc2/C=C/c2cc[n+]([O-])cc2)cc1 + CC[C@H](NC(=O)[C@H](C)NC)C(=O)N1C[C@@H](O)C[C@H]1Cc1c(-c2[nH]c3cc(F)ccc3c2C[C@@H]2C[C@H](O)CN2C(=O)[C@H](CC)NC(=O)[C@H](C)NC)[nH]c2cc(F)ccc12 [Birinapant] | -72.6 |  |
| Nc1nc(=O)c2c([nH]1)NCC(CNc1ccc(C(=O)N[C@@H](CCC(=O)O)C(=O)O)cc1)N2C=O (some centres undefined) [Calcium folinate] + CC[C@H](NC(=O)[C@H](C)NC)C(=O)N1C[C@@H](O)C[C@H]1Cc1c(-c2[nH]c3cc(F)ccc3c2C[C@@H]2C[C@H](O)CN2C(=O)[C@H](CC)NC(=O)[C@H](C)NC)[nH]c2cc(F)ccc12 [Birinapant] | 148 |  |
| O=C(NC1CC1)c1cccc(-c2ccc3c(NC(=O)C4CC4)n[nH]c3c2)c1 + CC[C@H](NC(=O)[C@H](C)NC)C(=O)N1C[C@@H](O)C[C@H]1Cc1c(-c2[nH]c3cc(F)ccc3c2C[C@@H]2C[C@H](O)CN2C(=O)[C@H](CC)NC(=O)[C@H](C)NC)[nH]c2cc(F)ccc12 [Birinapant] | 81.8 |  |
| N=C(NCCCCCCNC(=N)NC(=N)Nc1ccc(Cl)cc1)NC(=N)Nc1ccc(Cl)cc1 [Chlorhexidine] + CC[C@H](NC(=O)[C@H](C)NC)C(=O)N1C[C@@H](O)C[C@H]1Cc1c(-c2[nH]c3cc(F)ccc3c2C[C@@H]2C[C@H](O)CN2C(=O)[C@H](CC)NC(=O)[C@H](C)NC)[nH]c2cc(F)ccc12 [Birinapant] | -4.24 |  |
| CN1C(=O)C[C@@H](C(=O)N[C@@H](Cc2c[nH]cn2)C(=O)N2CCC[C@H]2C(N)=O)NC1=O [Taltirelin] + CC[C@H](NC(=O)[C@H](C)NC)C(=O)N1C[C@@H](O)C[C@H]1Cc1c(-c2[nH]c3cc(F)ccc3c2C[C@@H]2C[C@H](O)CN2C(=O)[C@H](CC)NC(=O)[C@H](C)NC)[nH]c2cc(F)ccc12 [Birinapant] | 10.4 |  |
| CCOC(=O)N1c2ccc(C(F)(F)F)cc2[C@@H](N(Cc2cc(C(F)(F)F)cc(C(F)(F)F)c2)C(=O)OC)C[C@H]1CC [Torcetrapib] + CC[C@H](NC(=O)[C@H](C)NC)C(=O)N1C[C@@H](O)C[C@H]1Cc1c(-c2[nH]c3cc(F)ccc3c2C[C@@H]2C[C@H](O)CN2C(=O)[C@H](CC)NC(=O)[C@H](C)NC)[nH]c2cc(F)ccc12 [Birinapant] | -42.4 |  |
| O=S(=O)(O)c1ccc2cc(N=Nc3cc(S(=O)(=O)O)c4cccnc4c3O)ccc2c1 + CC[C@H](NC(=O)[C@H](C)NC)C(=O)N1C[C@@H](O)C[C@H]1Cc1c(-c2[nH]c3cc(F)ccc3c2C[C@@H]2C[C@H](O)CN2C(=O)[C@H](CC)NC(=O)[C@H](C)NC)[nH]c2cc(F)ccc12 [Birinapant] | 130 |  |
| COc1ccc(-c2ccc3c(N4CCOCC4)nc(N4C[C@@H](C)O[C@@H](C)C4)nc3n2)cc1CO + CC[C@H](NC(=O)[C@H](C)NC)C(=O)N1C[C@@H](O)C[C@H]1Cc1c(-c2[nH]c3cc(F)ccc3c2C[C@@H]2C[C@H](O)CN2C(=O)[C@H](CC)NC(=O)[C@H](C)NC)[nH]c2cc(F)ccc12 [Birinapant] | -161 |  |
| C/C(=N\NC(=S)N1CCC1)c1ccccn1 + CC[C@H](NC(=O)[C@H](C)NC)C(=O)N1C[C@@H](O)C[C@H]1Cc1c(-c2[nH]c3cc(F)ccc3c2C[C@@H]2C[C@H](O)CN2C(=O)[C@H](CC)NC(=O)[C@H](C)NC)[nH]c2cc(F)ccc12 [Birinapant] | -323 | -1630 |
| O=C(c1cc(Cc2n[nH]c(=O)c3ccccc23)ccc1F)N1CCN(C(=O)C2CC2)CC1 [Olaparib] + CC[C@H](NC(=O)[C@H](C)NC)C(=O)N1C[C@@H](O)C[C@H]1Cc1c(-c2[nH]c3cc(F)ccc3c2C[C@@H]2C[C@H](O)CN2C(=O)[C@H](CC)NC(=O)[C@H](C)NC)[nH]c2cc(F)ccc12 [Birinapant] | -98.9 | -1730 |
| N#Cc1ccc(COC[C@H]2O[C@@H](n3c(NCc4ccc(Cl)c(Cl)c4)nc4c(N)ncnc43)[C@H](O)[C@@H]2O)cc1 + CC[C@H](NC(=O)[C@H](C)NC)C(=O)N1C[C@@H](O)C[C@H]1Cc1c(-c2[nH]c3cc(F)ccc3c2C[C@@H]2C[C@H](O)CN2C(=O)[C@H](CC)NC(=O)[C@H](C)NC)[nH]c2cc(F)ccc12 [Birinapant] | -237 |  |
| Cc1nc(N)ncc1-c1nc(N2CCOCC2)c2sc(C(C)(C)O)cc2n1 + CC[C@H](NC(=O)[C@H](C)NC)C(=O)N1C[C@@H](O)C[C@H]1Cc1c(-c2[nH]c3cc(F)ccc3c2C[C@@H]2C[C@H](O)CN2C(=O)[C@H](CC)NC(=O)[C@H](C)NC)[nH]c2cc(F)ccc12 [Birinapant] | -47.1 |  |
| O=C(O)c1ccc(-c2cc3cccnc3c(-c3ccc4nonc4c3)n2)cc1 + CC[C@H](NC(=O)[C@H](C)NC)C(=O)N1C[C@@H](O)C[C@H]1Cc1c(-c2[nH]c3cc(F)ccc3c2C[C@@H]2C[C@H](O)CN2C(=O)[C@H](CC)NC(=O)[C@H](C)NC)[nH]c2cc(F)ccc12 [Birinapant] | -117 |  |
| CN(C)/[N+]([O-])=N/Oc1cc(ON[N+](=O)N2CCN(C(=O)c3cc(Cc4n[nH]c(=O)c5ccccc45)ccc3F)CC2)c([N+](=O)[O-])cc1[N+](=O)[O-] + CC[C@H](NC(=O)[C@H](C)NC)C(=O)N1C[C@@H](O)C[C@H]1Cc1c(-c2[nH]c3cc(F)ccc3c2C[C@@H]2C[C@H](O)CN2C(=O)[C@H](CC)NC(=O)[C@H](C)NC)[nH]c2cc(F)ccc12 [Birinapant] | 162 |  |
